According to PubChem BioAssay (Tox21):
Inconclusive results are not listed. Where a call stands in place of a potency, no number is given. Activity calls are given as the source filed them. The call rests on the fitted dose curve; in most records, active means well fitted inhibition curve with a large enough effect in the signal ratio in the repeat runs (not every such curve was filed as active); inconclusive means weak or mixed curves, or effect the other way; inactive means flat fitted curve, though single readings scatter; the % refers to the signal ratio.

assay: cAMP Responsive Elements (CRE) small molecule antagonists, cell-based qHTS assay (AID 1963591); settings: CRE-bla HEK293T, beta-lactamase FRET ratio; series mostly up to 92.4 µM
From the text: U.S. Tox21 Program National Center for Advancing Translational Sciences [NCATS] Division of Preclinical Innovation [DPI] U.S. Environmental Protection Agency [EPA] National Institutes of Environmental Health Sciences [NIEHS] National Toxicology Program [NTP] U.S. Food and Drug Administration [FDA] Tox21 Assay Overview: CREB (cyclic-AMP Responsive Element Binding Protein) is a cellular transcription factor. It binds to certain DNA sequences called cAMP Responsive Elements (CRE) and regulates the transcription of the genes. […] This cell line can be used to find agonists/antagonists of the cyclic AMP signaling pathway. The activation of the report gene under culture conditions can be detected by fluorescence intensity. This cell line has been used to screen the Tox21 10K compound library to […].
Tox21 Assay Protocol Summary: CRE-bla Hek 293T cells were suspended in assay medium (DMEM containing 10% dialyzed FBS, 0.1 mM NEAA, 1 mM sodium pyruvate and 25 mM HEPES) and dispensed at 2,000 cells/4 uL /well into 1536-well black wall/clear bottom plates using a Multidrop Combi (ThermoFisher Scientific, Waltham, MA) dispenser. After the assay plates were incubated at 37 C/5% CO2 for 18 hrs, 23 nL of compounds dissolved in DMSO, positive controls or DMSO only was transferred to the assay plate by a pintool workstation (Kalypsys, San Diego, CA), followed by addition of 1 […] uL of 1.25uM NKH477 (0.25 uM as final concentration) in assay medium using a Flying Reagent Dispenser (Aurora Discovery, San Diego, CA). The plates were incubated at 37 C and 5% CO2 for 3 hrs. Then 1 uL of LiveBLAzer B/G FRET substrate (Invitrogen, Carlsbad, CA) was added to each well using Bioraptr Flying Reagent Dispenser (FRD, Aurora Discovery, San Diego, CA). The plates were incubated at room temperature for 2 h.

Row | Structure (SMILES) | Potency | activity change, negative = inhibition
1 | CC(C)CCCCCCCOC(=O)c1ccccc1C(=O)OCCCCCCCC(C)C | inactive | 
2 | CC(=O)[O-].CC(=O)[O-].CC(=O)[O-].[Cr+3] | inactive | 
3 | Oc1cccc(-c2ccccc2)c1 | inactive | 
4 | Cc1cc(C)nc(Nc2ccccc2)n1 | inactive | 
5 | C[C@@H](N)[C@@H](O)c1ccccc1 | inactive | 
6 | CCOC(=O)Cc1ccccc1 | inactive | 
7 | CCc1cc(OC)c(C[C@H](C)N)cc1OC | inactive | 
8 | CC#Cc1cc(C)nc(Nc2ccccc2)n1 | inactive | 
9 | CCN1CCCC1CNC(=O)C(O)(c1ccccc1)c1ccccc1 (stereo not given) | inactive | 
10 | CC(CCc1ccccc1)NC(C)C(O)c1ccc(O)cc1 (stereo not given) | inactive | 
11 | CC[N+]1(C)CCCC(OC(=O)C(O)(c2ccccc2)c2ccccc2)C1 (stereo not given) | inactive | 
12 | C=C(C)CN(CC)c1c([N+](=O)[O-])cc(C(F)(F)F)cc1[N+](=O)[O-] | inactive | 
13 | O=CC=O | inactive | 
14 | OC(c1ccc(F)cc1)(c1cncnc1)c1ccccc1Cl (stereo not given) | inactive | 
15 | O=C(O)C(F)(F)C(F)(F)C(F)(F)C(F)(F)C(F)(F)F | inactive | 
16 | CC(=O)OC(c1ccccc1)C(Cl)(Cl)Cl (stereo not given) | inactive | 
17 | CC(C)=CC1C(C(=O)OC(C#N)c2cccc(Oc3ccccc3)c2)C1(C)C (stereo not given) | inactive | 
18 | O=[N+]([O-])c1cc(C(F)(F)F)cc([N+](=O)[O-])c1Cl | inactive | 
19 | CCCCCCCCCCCCN=C(N)N |  | 1.77% [at 3.27 µM] (inactive)
20 | C#CC(C)(C)O | inactive | 

Row | Structure (SMILES) | Potency | activity change, negative = inhibition
21 | [O-][Br+2]([O-])O | inactive | 
22 | O=C(NC(O)C(Cl)(Cl)Cl)NC(O)C(Cl)(Cl)Cl (stereo not given) | inactive | 
23 | O=C1C(I)=CC(=C(c2cc(I)c(O)c(I)c2)c2ccccc2C(=O)O)C=C1I | inactive | 
24 | Nc1c(Cl)c(F)nc(OCC(=O)O)c1Cl | inactive | 
25 | Brc1cccc(-c2ccccc2)c1 | inactive | 
26 | N#CNC#N | inactive | 
27 | NCC1(CC(=O)O)CCCCC1 | inactive | 
28 | CCCCCCCCP(=O)(O)O | inactive | 
29 | C1CCNCC1 | inactive | 
30 | COc1cccc([C@@]2(O)CCCC[C@@H]2CN(C)C)c1 | inactive | 
31 | ClC(Cl)=C(Cl)Cl | inactive | 
32 | CC1NCCOC1c1ccccc1 (stereo not given) | inactive | 
33 | CCCC[N+](=O)[O-] | inactive | 
34 | O=C1C[C@@H]2OCC=C3CN4CC[C@]56c7ccccc7N1[C@H]5[C@H]2[C@H]3C[C@H]46 | inactive | 
35 | CCCN(CCC)c1c([N+](=O)[O-])cc(C(F)(F)F)cc1[N+](=O)[O-] | inactive | 
36 | O=C(O)C(O)C(O)C(=O)O (stereo not given) | inactive | 
37 | CCOP(=S)(OCC)Oc1ccc(S(C)=O)cc1 (stereo not given) | inactive | 
38 | C[N+](C)=CCl | inactive | 
39 | C[C@H]1CCC[C@H](O)CCCCCc2cc(O)cc(O)c2C(=O)O1 | inactive | 
40 | C=CC(=O)OCC | inactive | 
